The text below walks through data of PubChem BioAssay.

Values without a mark were called inactive. The source made the active and inactive calls. No stated cut-off is given here; in the data, active means fold change permeability below about 0.7 or above about 1.3; inactive means in between.

The experiment in a line: modulators of brain endothelial barrier permeability, primary screen, cell-based, FITC-avidin fluorescence, HTS (AID 1963498). Further: test concentration not given here. The conditions noted are these: actives lie on both sides.
Turning to `Nc1ccn([C@@H]2O[C@H](CO)[C@@H](O)[C@@H]2O)c(=O)n1`, the fold change permeability is 1.

Turning to `CC(N=C(NC#N)Nc1ccncc1)C(C)(C)C` (centres undefined), the fold change permeability was 0.9.

For `O=[N+]([O-])c1ccc2c(c1)S(=O)(=O)C=C2`, the fold change permeability was 2.1 (active).

In the case of `NC(N)=NCCC[C@H](N)C(=O)O`, the fold change permeability was 1.1.

For `NCCS(=O)(=O)O`, the fold change permeability is 0.8.

Turning to `OC[C@H]1O[C@H]([S-])[C@H](O)[C@@H](O)[C@@H]1O.[Au+]`, the fold change permeability is 1.5 (active).

On to `Oc1ccc(O)cc1`, for which the fold change permeability was 1.4 (active).

For `CN1CCN2c3ccccc3Cc3ccccc3C2C1` (centres undefined), the fold change permeability was 1.1.

As for `O=C(O)C1(C(=O)O)CCC1.[NH2-].[NH2-].[Pt+2]`, the fold change permeability was 0.8.

Take `CCN(c1nc(N)c(C(=O)N=C(N)N)nc1Cl)C(C)C`: the fold change permeability is 1.4 (active).

Turning to `Fc1cccc(/C=N\N=C/c2cccc(F)c2)c1`, the fold change permeability was 0.8.

In the case of `COc1cc(O)c(C)c(O)c1C(=O)CCc1ccccc1`, the fold change permeability is 1.8 (active).

`CC(=O)[C@H]1CCC2C3CC=C4C[C@@H](OS(=O)(=O)O)CC[C@]4(C)C3CC[C@@]21C` (some centres undefined): the fold change permeability was 1.

On to `Cc1cccc(-c2[nH]c(Cc3cccc(C(N)=O)c3)nc2-c2ccc3nccnc3c2)n1`, for which the fold change permeability was 0.9.

For the compound `CC(C)Cn1c(=O)n(C)c(=O)c2[nH]cnc21`, the fold change permeability is 0.7 (active).

As for `CSc1ccccc1N1CCN(CCCCCC(=O)NC2CCCc3ccccc32)CC1` (centres undefined), the fold change permeability is 1.3 (active).

Consider `CC(C(=O)O)c1ccc(C(=O)c2cccs2)cc1` (centres undefined), for which the fold change permeability is 0.8.

With `Cc1cccc(C#Cc2ccccc2)n1`, the fold change permeability was 0.9.

In the case of `CC(C)N1CCN(S(=O)(=O)c2ccc(NC(=O)c3ccc(C(F)(F)F)cc3[N+](=O)[O-])cc2)CC1`, the fold change permeability was 1.4 (active).

With `CN[C@H](CC(=O)O)C(=O)O`, the fold change permeability was 0.8.

Turning to `C[C@@H](O)[C@H]1C(=O)N2C(C(=O)O)=C(SCCN=CN)C[C@H]12`, the fold change permeability is 0.8.

On to `CC(C)NCC(O)c1ccc(O)c(O)c1` (centres undefined), for which the fold change permeability was 1.4 (active).

On to `O=C(O)/C=C/c1ccc(O)c(O)c1`, for which the fold change permeability was 0.8.

On to `O=C(C1CCCCC1)N1CC(=O)N2CCc3ccccc3C2C1` (centres undefined), for which the fold change permeability is 1.2.

For the compound `CCN(CC)S(=O)(=O)Nc1cccc(-c2ccc3c(NC(=O)C4CC4)n[nH]c3c2)c1`, the fold change permeability was 1.6 (active).

Turning to `c1ccc(C2CN3CCSC3=N2)cc1` (centres undefined), the fold change permeability was 1.

With `NOCC(=O)O`, the fold change permeability was 0.9.

In the case of `COc1ccccc1N1CCN(CCCCN2C(=O)c3ccccc3C2=O)CC1`, the fold change permeability is 0.9.

On to `Oc1ccc2c(c1)OC[C@]1(O)Cc3cc(O)c(O)cc3[C@H]21`, for which the fold change permeability was 1.7 (active).

On to `O=CN(O)CCCP(=O)(O)O`, for which the fold change permeability was 2.2 (active).

As to `CCCCS(=N)(=O)CC[C@H](N)C(=O)O` (some centres undefined), the fold change permeability is 0.9.

Turning to `CC(=O)/C=C1\C(=O)N(C)c2ccccc21`, the fold change permeability is 1.2.

As for `CO[C@H]1O[C@@H]2O[C@@]3(C)CC[C@H]4[C@H](C)CC[C@@H]([C@H]1C)[C@@]24OO3`, the fold change permeability was 0.8.

With `NC(=O)OCC(COC(N)=O)c1ccccc1`, the fold change permeability was 0.8.

For `COc1ccc2c(c1OC)C(=O)O[C@@H]2[C@H]1c2c(cc3c(c2OC)OCO3)CCN1C`, the fold change permeability was 1.

On to `CN(C)CCCN1c2ccccc2CCc2ccc(Cl)cc21`, for which the fold change permeability was 1.1.

`C[C@]12C=CC(=O)C=C1CC[C@H]1[C@@H]3C[C@@H](O)[C@](O)(C(=O)CO)[C@@]3(C)C[C@H](O)[C@@]12F`: the fold change permeability is 1.4 (active).

Take `Cc1ccccc1/C=C/C1=NCCN1`: the fold change permeability is 0.7 (active).

Consider `Cc1nc2sccn2c(=O)c1CCN1CCC(=C(c2ccc(F)cc2)c2ccc(F)cc2)CC1`, for which the fold change permeability is 1.9 (active).
